# Reference: the antibiotic and cytotoxicity screens of Wong et al. (2023)
# The whole screen tested about 39,000 compounds, of which about 1,500 (3.8%) were called active. The entries come from a sample that favours actives as a whole.
# Test system: HSkMC (human skeletal muscle cells)
# Assay: cytotoxicity call (relative viability < 0.9)
# Conditions: 10 µM
row,SMILES,cytotoxicity call
1,CN1CCN(C(=O)C[C@@H]2C=C[C@H](NS(=O)(=O)c3cccc(F)c3)[C@H](CO)O2)CC1,inactive
2,C[C@@H]1CN([C@H](C)CO)C(=O)CCCn2nncc2CO[C@@H]1CN(C)S(=O)(=O)c1ccc(Oc2ccccc2)cc1,inactive
3,C[C@H](CO)N1C[C@H](C)[C@H](CN(C)Cc2ccc(Oc3ccccc3)cc2)Oc2ccc(NC(=O)Nc3ccc(C(F)(F)F)cc3)cc2CC1=O,active
4,C[C@@H]1CC[C@@]2(OC1)O[C@H]1C[C@H]3[C@H]4C[C@@H](O)[C@H]5C[C@@H](O[C@@H]6O[C@H](CO)[C@H](O[C@@H]7O[C@H](CO)[C@@H](O)[C@H](O[C@@H]8OC[C@@H](O)[C@H](O)[C@H]8O)[C@H]7O[C@@H]7O[C@H](CO)[C@@H](O[C@@H]8O[C@H](CO)[C@@H](O)[C@H](O)[C@H]8O)[C@H](O)[C@H]7O)[C@H](O)[C@H]6O)CC[C@]5(C)[C@@H]4CC[C@]3(C)[C@H]1[C@@H]2C,active
5,Cc1cc(Cl)cc2sc(N(Cc3ccccn3)C(=O)c3ccc(S(=O)(=O)N4CCCC4)cc3)nc12,inactive
6,CC(C)CC(NC(=O)C(C)NC(=O)CNC(=O)C(NC=O)C(C)C)C(=O)NC(C)C(=O)NC(C(=O)NC(C(=O)NC(C(=O)NC(Cc1c[nH]c2ccccc12)C(=O)NC(CC(C)C)C(=O)NC(Cc1c[nH]c2ccccc12)C(=O)NC(CC(C)C)C(=O)NC(Cc1c[nH]c2ccccc12)C(=O)NC(CC(C)C)C(=O)NC(Cc1c[nH]c2ccccc12)C(=O)NCCO)C(C)C)C(C)C)C(C)C (stereo not given) [GRAMICIDIN (gramicidin A shown) ],active
7,CC(C=CC=C(C)C=CC(=O)C1(C)CC(O)CC1(C)C)=CC=CC=C(C)C=CC=C(C)C=CC1=C(C)CC(O)CC1(C)C (stereo not given),inactive
8,C[C@H](CO)N1C[C@H](C)[C@H](CN(C)Cc2ccccc2C(F)(F)F)OCc2ccccc2-c2ccccc2C1=O,active
9,C[C@@H]1CN([C@H](C)CO)C(=O)c2cc(NC(=O)Nc3ccc(F)cc3)ccc2O[C@H]1CN(C)CC1CCCCC1,inactive
10,COC1CC(OC2C(C)=CCC3CC(CC4(CCC(C)C(C5CCCCC5)O4)O3)OC(=O)C3C=C(C)C(=NO)C4OCC(=CC=CC2C)C34O)OC(C)C1O (stereo not given),active
11,COc1ccccc1CNC(=O)C[C@@H]1C[C@H]2c3cc(NC(=O)c4ccc5c(c4)OCO5)ccc3O[C@H]2[C@@H](CO)O1,inactive
12,COc1ccc(NC(=O)Nc2ccc3c(c2)C(=O)N([C@@H](C)CO)C[C@H](C)[C@H](CN(C)CC2CCCCC2)OCCCC[C@H](C)O3)cc1,inactive
13,COc1ccccc1C#Cc1ccc2c(c1)O[C@H](CN(C)Cc1ccncc1)[C@H](C)CN([C@H](C)CO)S2(=O)=O,inactive
14,Cc1noc(C)c1NC(=O)Nc1ccc2c(c1)C(=O)N([C@H](C)CO)C[C@@H](C)[C@@H](CN(C)Cc1ccc3c(c1)OCO3)OCCCC[C@@H](C)O2,inactive
15,C[C@H]1CN([C@@H](C)CO)S(=O)(=O)c2ccc(C#CC3CC3)cc2O[C@H]1CN(C)Cc1ccc(F)cc1,inactive
16,CC[C@H]1CN(C)N1C(=O)[C@@H]1CCCO1,inactive
17,C[C@@H]1CN([C@@H](C)CO)C(=O)Cc2cc(NS(=O)(=O)c3cn(C)cn3)ccc2O[C@@H]1CN(C)Cc1ccncc1,inactive
18,C[C@@H]1CN([C@H](C)CO)C(=O)Cc2cc(NS(=O)(=O)c3ccccc3)ccc2O[C@H]1CN(C)S(=O)(=O)c1cccs1,inactive
19,COc1ccc(S(=O)(=O)N[C@H]2C=C[C@@H](CC(=O)N3CCN(c4ccccc4)CC3)O[C@@H]2CO)cc1,inactive
20,C[C@H]1CN([C@@H](C)CO)C(=O)Cc2cc(NS(=O)(=O)c3cccs3)ccc2O[C@H]1CN(C)S(=O)(=O)c1cccs1,inactive

row,SMILES,cytotoxicity call
1,C[C@H](CO)N1C[C@H](C)[C@H](CN(C)C(=O)Nc2ccc3c(c2)OCO3)Oc2ccc(NC(=O)Nc3ccc(C(F)(F)F)cc3)cc2C1=O,inactive
2,CN(C)c1nc(SCCO)nc(N(C)C)n1,inactive
3,C[C@@H]1CN([C@@H](C)CO)C(=O)c2ccccc2-c2ccccc2CO[C@@H]1CN(C)Cc1ccccc1C(F)(F)F,inactive
4,C[C@H]1CCCCO[C@H](CN(C)Cc2ccncc2)[C@@H](C)CN([C@@H](C)CO)C(=O)c2cc(NC(=O)CCC(F)(F)F)ccc2O1,inactive
5,Cn1c(=O)c2c(ncn2CC(=O)O)n(C)c1=O,inactive
6,C=CCC[C@@H](Cc1ccc(F)cc1)C(=O)OC[C@@H](Cc1c[nH]c2ccccc12)NC(=O)[C@H](CC=C)CC(=O)N[C@@H](CO)Cc1ccccc1,inactive
7,C/C(=C\CO)CC[C@H](C)CCC[C@H](C)CCCC(C)C,inactive
8,O=C(C[C@@H]1C[C@H]2c3cc(NC(=O)Nc4ccccc4F)ccc3O[C@H]2[C@@H](CO)O1)NCc1ccc(Oc2ccccc2)cc1,inactive
9,Cc1noc(C)c1NC(=O)Nc1ccc2c(c1)CC(=O)N([C@H](C)CO)C[C@H](C)[C@H](CN(C)C(=O)NC(C)C)O2,inactive
10,CC(C)C[C@@H]1C(=O)O[C@H](C)C(=O)N(C)[C@@H](CC(C)C)C(=O)O[C@H](Cc2ccc(N3CCOCC3)cc2)C(=O)N(C)[C@@H](CC(C)C)C(=O)O[C@H](C)C(=O)N(C)[C@@H](CC(C)C)C(=O)O[C@H](Cc2ccc(N3CCOCC3)cc2)C(=O)N1C,active
11,O=C(CN1CCOCC1)NCC[C@@H]1CC[C@H](NC(=O)c2ccc3c(c2)OCO3)[C@@H](CO)O1,inactive
12,C[C@@H]1CN([C@H](C)CO)S(=O)(=O)c2ccc(C3=CCCC3)cc2O[C@H]1CN(C)S(=O)(=O)c1ccc(F)cc1,inactive
13,C[C@@H]1CN([C@@H](C)CO)S(=O)(=O)c2ccc(-c3cncnc3)cc2O[C@H]1CN(C)C(=O)Cc1ccncc1,inactive
14,C[C@@H]1CN([C@H](C)CO)C(=O)c2cc(NC(=O)Cc3ccccc3)ccc2O[C@@H]1CN(C)C(=O)Nc1ccc(C(F)(F)F)cc1,inactive
15,Cc1ccc(S(=O)(=O)Nc2ccc3c(c2)CC(=O)N([C@H](C)CO)C[C@@H](C)[C@H](CN(C)Cc2ccc(Cl)c(Cl)c2)O3)cc1,inactive
16,C[C@@H]1CCCCO[C@@H](CN(C)Cc2ccc(Cl)c(Cl)c2)[C@H](C)CN([C@@H](C)CO)C(=O)c2cc(NC(=O)Nc3ccc4c(c3)OCO4)ccc2O1,inactive
17,COc1ccc(S(=O)(=O)Nc2ccc3c(c2)CC(=O)N([C@@H](C)CO)C[C@H](C)[C@H](CN(C)Cc2ccc(-c4ccccc4)cc2)O3)cc1,active
18,C[C@@H]1CCCCO[C@H](CN(C)C(=O)Cc2ccccc2)[C@H](C)CN([C@H](C)CO)C(=O)c2cc(NS(=O)(=O)c3ccc(Cl)cc3)ccc2O1,inactive
19,COc1ccc([Si](C)(C)[C@@H]2[C@@H](CC(=O)N3Cc4ccccc4C[C@H]3CO)O[C@]3(C(=O)N(C)c4c(Br)cc(C)cc43)[C@H]2C)cc1,active
20,C[C@H]1CCCCO[C@H](CN(C)Cc2ccc(C(F)(F)F)cc2)[C@@H](C)CN([C@@H](C)CO)C(=O)c2cc(NC(=O)C3CCCCC3)ccc2O1,inactive

row,SMILES,cytotoxicity call
1,C=CCC[C@@H](Cc1ccc(F)cc1)C(=O)OC[C@H](Cc1c[nH]c2ccccc12)NC(=O)[C@@H](CC=C)CC(=O)N[C@@H](CO)Cc1ccccc1,inactive
2,N[C@@H]1CC[C@@H](c2ccc(Cl)c(Cl)c2)c2ccccc21,active
3,C[C@@H]1CCCCO[C@@H](CN(C)Cc2ccc(Cl)c(Cl)c2)[C@@H](C)CN([C@H](C)CO)C(=O)c2cc(NS(=O)(=O)c3ccccc3)ccc2O1,inactive
4,C[C@@H]1CN([C@H](C)CO)C(=O)c2cc(NS(=O)(=O)c3ccc(Cl)cc3)ccc2O[C@@H](C)CCCCO[C@H]1CN(C)Cc1ccc(Cl)c(Cl)c1,active
5,O=C(O)Cn1c(=O)n(CC(=O)O)c2ccccc21,inactive
6,C[C@H](CO)N1C[C@H](C)[C@H](CN(C)Cc2ccc(-c3ccccc3)cc2)Oc2ccc(NC(=O)Nc3ccc(C(F)(F)F)cc3)cc2CC1=O,active
7,COc1cc(C(=O)NC2CCN(C)CC2)ccc1Nc1ncc2c(n1)N(C1CCC(O)CC1)CCC(=O)N2C (stereo not given),inactive
8,C[C@@H]1CN([C@H](C)CO)C(=O)c2cc(NC(=O)CCCCCC(=O)Nc3ccccc3N)ccc2O[C@@H]1CN(C)C(=O)Nc1ccccc1,inactive
9,C=CCOC(=O)[C@@H]1[C@H]2C(=O)O[C@H](c3ccccc3)[C@H](c3ccccc3)N2[C@H](c2ccc(OCCOC(=O)[C@H]3C[C@H]4C(=O)N[C@@H](CCCCN(C)C)C(=O)N4[C@H]3c3cccc(OCCO)c3)cc2)[C@@]12C(=O)Nc1ccc(I)cc12,inactive
10,C[C@H]1CN([C@@H](C)CO)C(=O)c2cc(NC(=O)Cc3cn(C)c4ccccc34)ccc2O[C@H]1CN(C)Cc1ccc(-c2ccccc2)cc1,inactive
11,CN(C)c1ccc2nc3ccc(N(C)C)cc3[s+]c2c1.O.[Cl-],active
12,C[C@@H]1CN([C@H](C)CO)C(=O)c2cc(NS(=O)(=O)c3cccs3)ccc2O[C@@H]1CN(C)S(=O)(=O)c1ccc(F)cc1,inactive
13,O=C(N[C@H](c1ccc(F)cc1)c1ccc2ccccc2n1)C1CCN(Cc2ccc(Oc3ccccc3)cc2)CC1,inactive
14,COc1cccc(NC(=O)N(C)C[C@H]2Oc3ncc(C#Cc4cccnc4)cc3C(=O)N([C@@H](C)CO)C[C@@H]2C)c1,inactive
15,Clc1ccc(/C=N/Cc2ccc(-c3cccs3)s2)cc1,inactive
16,C[C@@H]1CN([C@@H](C)CO)C(=O)c2cccc(NC(=O)c3nc4ccccc4s3)c2O[C@@H]1CN(C)S(C)(=O)=O,inactive
17,C[C@H](CO)N1C[C@H](C)[C@H](CN(C)Cc2ccc(Cl)c(Cl)c2)OCCCC[C@H](C)Oc2ccc(NC(=O)c3ccccc3)cc2C1=O,inactive
18,C[C@@H]1CN([C@H](C)CO)C(=O)c2cc(NC(=O)Nc3cccc4ccccc34)ccc2O[C@@H](C)CCCCO[C@H]1CN(C)Cc1ccccc1,inactive
19,O=C(C[C@@H]1C[C@H]2c3cc(NC(=O)Nc4ccc(C(F)(F)F)cc4)ccc3O[C@H]2[C@@H](CO)O1)NCc1cc(F)ccc1F,inactive
20,COc1ccc(S(=O)(=O)Nc2ccc3c(c2)C(=O)N([C@H](C)CO)C[C@H](C)[C@H](CN(C)Cc2ccc(C(F)(F)F)cc2)OCCCC[C@H](C)O3)cc1,active
